Pf growth 48h: P. falciparum growth inhibition at 48 hours (one generation). P. falciparum luciferase growth in erythrocytes, 48 h. Potency, µM (titrated, usually from 28.7 µM), without a hit: at the top dose activity change, negative = inhibition, usual class: inhibitors. 310,000 tested, 5.9% active. AID 504832; further: potency means the concentration at half of the fitted maximal effect; on the % scale 0 is the no-effect control and ±100 the full control effect
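Here the parasites carry a stable luciferase gene and grow inside erythrocytes in Albumax-based RPMI medium with compound for one erythrocytic cycle. Activity is scored as loss of luminescent signal.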
Shiga inhibitor: inhibitors of Shiga toxin in Vero cells. AID 2315. inhibition, % at 38.7 µM. 290,000 tested, 9.2% active. Vero cells, Shiga toxin protein synthesis inhibition reporter; in the data active means inhibition mostly above about 28%, no sharp cut-off; inactive means mostly below about 43%; further: 0% is about no effect
Pf growth 96h: inhibits malaria parasite growth, 96 h; P. falciparum luciferase reporter growth, 96 h; Potency, µM (series often up to 28.7 µM), without a hit: top-dose activity change, negative = inhibition, usual class: inhibitors; 320,000 tested, 6.9% active; further: potency means the concentration at half of the fitted maximal effect; on the % scale 0 is the no-effect control and ±100 the full control effect
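Delayed-death screen, second-generation endpoint: infected erythrocytes, 2% hematocrit, 0.05% parasitemia final; 96 hours at 37 C, 5% CO2; luciferase detection reagent; luminescence decrease equals reduced growth.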
Cycloheximide cs: counter-screen for Shiga toxin inhibitors: cycloheximide protein synthesis inhibition; 300,000 tested, 12% active; max response, %; cell reporter, cycloheximide protein synthesis inhibition counterscreen; AID 2314; in the data active means max response mostly above about 13%, no sharp cut-off; inactive means mostly below about 14%; further: read at 38.3 µM for the half of the compounds with a filed dose; 0% is about no effect
* hit, by the source's call; i = inactive; ? = inconclusive; / = not tested or not shown; + = active, no number. The list is not random: actives were taken first. Their share in the collection is about 21%. Unless noted, the call rests on the fitted dose curve; in most records, active means well fitted inhibition curve with a large enough effect; inconclusive means small, poorly fitted or top-dose-only effect, or another doubt; inactive means no such curve, though single readings can be large or run the other way.

SMILES | Pf growth 48h | Shiga inhibitor | Pf growth 96h | Cycloheximide cs
Cc1ccccc1Cn1c(=O)n(C)c(=O)c2sccc21 | 1.3% | 8.8 | ? | 0.9
O=[N+]([O-])c1ccc(N2CCCC2)nc1 | 41.6% | -1.7 | 38.6% | -1.9
O=C(CCC(=O)N1CCN(Cc2ccccc2)CC1)Nc1nnc(C2CCCCC2)s1 | -29.6% | -3.5 | ? | 10.2
O=C(OCC(=O)N1CCCC1)c1cc(Cl)ccc1Cl | 6.5% | 22.8 | 24.7% | 10.6
CC(C)(C)c1ccc(/C=N/Nc2cccc(C(=O)O)c2)cc1 | 339.1% | + | 7.4% | 104.1*
CC(=O)c1cn(-c2ccc(Cl)cc2)c(=O)n(Cc2ccc(F)cc2)c1=O | ? | -13.7 | ? | -1.6
Cc1c(C(=O)N/N=C/c2ccoc2)cccc1[N+](=O)[O-] | -17.1% | 19.0 | ? | 21.2
CCOC(=O)C1=CC[C@@H](c2ccccc2Cl)N(S(=O)(=O)c2ccc(C)cc2)[C@H]1C(=O)OCC | 13.1µM* | / | ? | /
CC(C)c1nnc(SCC(=O)NC2CCCC2)n1C | ? | 25.2 | 33.1% | -0.7
O=C(CSc1nnc(Cn2nnc3ccccc32)o1)N(Cc1ccc(Cl)cc1)c1ccccc1 | 10.4µM* | -13.9 | / | -1.7
CCN1CCN(C(=O)Nc2ccc(Cc3ccc(NC(=O)N4CCN(CC)CC4)cc3)cc2)CC1 | ? | -14.0 | 10.4µM* | 1.5
CCN(CC)C(=S)Nc1ccc(C(=O)OC)cc1 | -3.6% | 14.4 | ? | -1.1
CS(=O)(=O)N1CCN=C1SCc1ccc([N+](=O)[O-])cc1 | -18.2% | -13.3 | -20.4% | -6.1
COc1ccc(-c2nc3ccccc3n2OCC(=O)O)cc1 | 140.8% | 25.2 | 72.5% | 21.0*
CCOc1cc(/C=N/NC(=O)c2cccnc2)ccc1O | 47.6% | 41.9 | 117.0% | 9.0
Cc1ccccc1NC(=O)c1cc2ccccc2o1 | 179.4% | / | 10.4µM* | 37.0*
COc1cc(C(C(=O)NC2CCCC2)N(C(=O)c2snc(C(N)=O)c2N)c2ccccc2)cc(OC)c1OC (stereo unspecified) | ? | 5.5 | 8.28µM* | -2.0
COc1ccc(CC2(CO)CCN(Cc3ccc4nsnc4c3)CC2)cc1 | 8.7% | -2.7 | ? | 0.7
COc1ccc(S(=O)(=O)N2CCN(c3ccccc3)CC2)cc1-c1noc(C)n1 | / | -8.5 | / | 5.5
C/C(=N\NC(=O)c1ccccc1[N+](=O)[O-])c1ccc(Br)s1 | -1.6% | -6.2 | 58.9% | -3.7
CCNC(=S)N/N=C/c1cn(Cc2ccccc2F)c2ccccc12 | ? | 24.2 | ? | 16.6*
Cc1c(N(CC(=O)O)S(=O)(=O)c2ccccc2)c(=O)n(-c2ccccc2)n1C | 15.3% | -0.7 | 4.65µM* | -5.2
COc1ccc(OC)c(Nc2nc(-c3sc(NC(=O)CC(C)C)nc3C)cs2)c1 | 6.57µM* | -10.3 | 10.4µM* | 1.8
Cc1nn(Cc2ccc(Cl)cc2)c(C)c1NC(=O)CSc1nc2c(c(C(F)(F)F)n1)CCc1ccccc1-2 | ? | -9.8 | 4.65µM* | -2.3
Cc1[nH]c2ccccc2c1C(=O)C(=O)NCc1ccco1 | 3.3% | -7.1 | 11.7µM* | 1.8
SMILES | Pf growth 48h | Shiga inhibitor | Pf growth 96h | Cycloheximide cs
COc1cccc(C2c3[nH]c4ccccc4c3CCN2Cc2cnc(C)s2)c1OC (stereo unspecified) | 2.33µM* | -1.5 | ? | -3.3
COCCOC1CCN(C(=O)C2CCC(=O)N(CCc3ccccc3)C2)CC1 (stereo unspecified) | -6.3% | -1.9 | 13.7% | 13.6
COc1ccc(/C=C2\SC(=S)N(CCC(=O)NCCCN3CCOCC3)C2=O)cc1 | ? | 27.7 | 30.9% | 13.1*
CCOC(=O)Cc1cnc(NC(=O)CSc2nc(C(C)C)cc(=O)[nH]2)s1 | 0.0% | 11.4 | ? | -5.1
Cc1ccc(N2CC(C(=O)Nc3nc4ccc(S(C)(=O)=O)cc4s3)CC2=O)cc1C (stereo unspecified) | 1.5% | -14.5 | -3.4% | -5.2
CCC1CCCCN1Cc1ccc(N)cc1 (stereo unspecified) | 0.0% | -1.4 | 33.4% | -3.0
CCN(c1ccccc1)S(=O)(=O)c1ccc2c(c1)N(C(C)=O)CCS2 | -9.5% | -5.9 | ? | 4.9
O=CCCCC=O | 15.1µM* | / | 12µM* | /
O=c1c2ccccc2nc2n1CCO2 | / | 3.5 | 12.8% | -2.3
O=C(Nc1ccc(Cl)cc1Cl)c1cc2ccccc2o1 | 391.5% | 57.5* | -3.5% | 51.3*
COC(=O)c1cn[nH]c1NC(=S)Nc1ccccc1C | 128.8% | 92.1* | 131.6% | 44.7*
Cc1cc(=O)[nH]c(N2CCCC2)n1 | -4.3% | -6.9 | 11.7µM* | -3.3

Screening results: PubChem BioAssay, National Center for Advancing Translational Sciences (NCATS)
